Results published in PubChem BioAssay.
Values without a mark were called inactive. Active and inactive are the calls of the source.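 How the source made its calls, unless noted: active means inhibition above 50%; inactive means the rest.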

Assay: antimalarial activity against Dd2 strain (AID 2302;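 active means growth inhibition above 50% at the single 2 µM test dose, taken to imply half-maximal potency below 2 µM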;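 further: 0% = DMSO untreated growth and 100% = chloroquine plus artemisinin killed control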)
Details: P. falciparum Dd2 in RBCs, LDH growth readout, 72 h; at 2 µM; active compounds read high

Row | SMILES | growth inhibition
1 | Cc1ccc2c(-c3ccc([N+](=O)[O-])o3)cc(C)nc2c1 | 47%
2 | COc1ccc2nc(C)cc(Nc3ccc(Cl)c(Cl)c3)c2c1 | 99% (active)
3 | COc1cc(NCCCCCNc2cc(Cl)nc3ccccc23)nc2ccccc12 | 54% (active)
4 | COc1ccc(CN2CCCC(Nc3ccc(F)c(F)c3)C2)c(O)c1 (stereo not given) | 83% (active)
5 | Cc1cc(N[C@@H](CC(C)C)C(=O)NCc2cccc(F)c2)nc(NCCc2ccccc2)n1 | 33%
6 | Cc1ccc(O)c(C(=O)c2cc(C(=O)Nc3ccccc3C)c(=O)n(-c3ccccc3C)c2)c1 | 81% (active)
7 | COc1ccc2nc(C)cc(NN=Cc3cccc([N+](=O)[O-])c3)c2c1 | 97% (active)
8 | C=CCOC(=O)N1CCC(CNCc2cccc(-c3cccc(-c4nc5c(C)cccc5[nH]4)c3)c2)C1 (stereo not given) | 69% (active)
9 | Cc1[nH]c(C)c(-c2ccc(OCc3cc(F)cc(F)c3)nc2)c(=O)c1Cl | 97% (active)
10 | COc1ccc(O)cc1/C=N/Nc1ccnc2cc(Cl)ccc12 | 92% (active)
11 | Cc1cnc(NCC2CCCCC2)nc1N[C@@H](CC(C)C)C(=O)Nc1ccccc1 | 55% (active)
12 | CN(C)CCN(C)Cc1ccc(-c2cccc(NC(=O)c3ccc(Cl)cc3)c2)cc1 | 71% (active)
13 | C=CCn1c(Sc2ccc(C#N)c([N+](=O)[O-])c2)nnc1-c1cc(OC)cc(OC)c1 | 84% (active)
14 | Cc1cccc2[nH]c(-c3cccc(-c4ccc(NC(=O)CC5NC(=O)c6ccccc65)cc4)c3)nc12 (stereo not given) | 67% (active)
15 | Fc1ccc2nc(-c3ccc(-c4ccc(CN5CCC(CCN6CCCCC6)CC5)cc4)cc3)[nH]c2c1 | 100% (active)
16 | CC(C)Oc1cc2c(cc1NS(=O)(=O)c1ccc(-c3ccc(Cl)s3)cc1F)CCN(C)CC2 | 1%
17 | COc1cc2c(cc1C(F)(F)F)N(C(=O)Nc1cc(F)cc(-c3cncnc3)c1)CC2 | 52% (active)
18 | Cc1cccc(C)c1CNc1ccnc2cc(Br)ccc12 | 99% (active)
19 | CN1CCN(c2cc3c(cc2Br)CCN3C(=O)Nc2ccc(-c3cnc4ccccc4c3)cc2)CC1 | 79% (active)
20 | COCCCNC(=O)[C@H]1CNCCN1C(=O)c1ccccc1 | 95% (active)

Row | SMILES | growth inhibition
21 | COc1ccc2nccc([C@@H](O)CN3CCC(NCc4ccc5c(c4)NC(=O)CS5)CC3)c2n1 | 34%
22 | O=C(/C=C/c1ccc(Cl)c(Cl)c1)NCCCCCN1CCCN(C(=O)Nc2ccc([N+](=O)[O-])cc2)CC1 | 28%
23 | CCn1ccc2c(N3CCCS3(=O)=O)cc(C(=O)N[C@@H](Cc3ccccc3)[C@H](O)CNC3CCCCC3)cc21 | 98% (active)
24 | CC(=O)Nc1ccc(CN2CCCN(c3cc(NC(=O)c4cccc(C)c4)ccn3)CC2)cc1 | 10%
25 | CCN(CC)C(=NC(N)=NCCCCCCN=C(N)N=C(Nc1ccc(Cl)cc1)N(CC)CC)Nc1ccc(Cl)cc1 | 96% (active)
26 | CCC(ON1C(N)=NC(N)=NC1(C)C)c1ccc(Cl)cc1 (stereo not given) | 90% (active)
27 | NC(N)=NN=Cc1cc2ccccc2c2ccccc12 | 63% (active)
28 | COc1ccc(C=NNc2ccnc3cc(F)c(C)cc23)c2ccccc12 | 85% (active)
29 | CC(CN(C)C)C(=O)Nc1cccc(-c2ccc(-c3nc4ccccc4[nH]3)cc2)c1 (stereo not given) | 25%
30 | O=C(Nc1cccc(-c2csc(NC(=O)c3ccc4ccccc4c3)n2)c1)c1ccc2ccccc2c1 | 35%
31 | Clc1nc2ccccn2c1C=Cc1ccc2ccccc2n1 | 75% (active)
32 | Cc1[nH]c(C)c(-c2ccc(Nc3ccc(C(F)(F)F)cn3)cc2)c(=O)c1Br | 98% (active)
33 | COc1cc(F)c2nccc([C@@H](O)CN3CCC(NCc4nc5c(F)cccc5[nH]4)CC3)c2c1 | 5%
34 | O=C(Nc1ccc(-c2cccc(-c3nc4ccc(F)cc4[nH]3)c2)cc1)Nc1ccc(F)c(F)c1F | 98% (active)
35 | COc1ccc(NC(=O)/C=C/c2cc(Br)ccc2F)cc1OCCN(C(C)C)C(C)C | 14%
36 | C[C@@H]1CCC[C@H](C)N1C[C@@H](O)CNS(=O)(=O)c1cccc(C(F)(F)F)c1 | 2%
37 | Clc1ccc(Cc2nc3ccccc3[nH]2)cc1Cl | 2%
38 | CCCCOc1c(CNCCCCCCNCc2ccc3ccccc3c2OCCCC)ccc2ccccc12 | 89% (active)
39 | O=C(/C=C/c1ccccc1Cl)Nc1ccc(Br)c(OCCN2CCCCC2)c1 | 25%
40 | CC(C)Cc1nc(N)nc(N)c1-c1ccc(Cl)cc1 | 3%

Assay: human hepatoma cell viability loss – ATP luminescence, cytotoxicity control for P. falciparum antimalarial project, primary screen (AID 2303);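 further: 0% = DMSO wells and 100% = digitonin-killed cells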
Details: HepG2 viability, 24-48 h, at 10 µM, active compounds read high

Row | SMILES | inhibition
41 | Cc1ccc2c(-c3ccc([N+](=O)[O-])o3)cc(C)nc2c1 | 20%
42 | COc1ccc2nc(C)cc(Nc3ccc(Cl)c(Cl)c3)c2c1 | 30%
43 | COc1cc(NCCCCCNc2cc(Cl)nc3ccccc23)nc2ccccc12 | 17%
44 | COc1ccc(CN2CCCC(Nc3ccc(F)c(F)c3)C2)c(O)c1 (stereo not given) | 14%
45 | Cc1cc(N[C@@H](CC(C)C)C(=O)NCc2cccc(F)c2)nc(NCCc2ccccc2)n1 | 6%
46 | Cc1ccc(O)c(C(=O)c2cc(C(=O)Nc3ccccc3C)c(=O)n(-c3ccccc3C)c2)c1 | -15%
47 | COc1ccc2nc(C)cc(NN=Cc3cccc([N+](=O)[O-])c3)c2c1 | 6%
48 | C=CCOC(=O)N1CCC(CNCc2cccc(-c3cccc(-c4nc5c(C)cccc5[nH]4)c3)c2)C1 (stereo not given) | 22%
49 | Cc1[nH]c(C)c(-c2ccc(OCc3cc(F)cc(F)c3)nc2)c(=O)c1Cl | 20%
50 | COc1ccc(O)cc1/C=N/Nc1ccnc2cc(Cl)ccc12 | -5%
51 | Cc1cnc(NCC2CCCCC2)nc1N[C@@H](CC(C)C)C(=O)Nc1ccccc1 | 12%
52 | CN(C)CCN(C)Cc1ccc(-c2cccc(NC(=O)c3ccc(Cl)cc3)c2)cc1 | 69% (active)
53 | C=CCn1c(Sc2ccc(C#N)c([N+](=O)[O-])c2)nnc1-c1cc(OC)cc(OC)c1 | 12%
54 | Cc1cccc2[nH]c(-c3cccc(-c4ccc(NC(=O)CC5NC(=O)c6ccccc65)cc4)c3)nc12 (stereo not given) | 30%
55 | Fc1ccc2nc(-c3ccc(-c4ccc(CN5CCC(CCN6CCCCC6)CC5)cc4)cc3)[nH]c2c1 | 98% (active)
56 | CC(C)Oc1cc2c(cc1NS(=O)(=O)c1ccc(-c3ccc(Cl)s3)cc1F)CCN(C)CC2 | 23%
57 | COc1cc2c(cc1C(F)(F)F)N(C(=O)Nc1cc(F)cc(-c3cncnc3)c1)CC2 | 15%
58 | Cc1cccc(C)c1CNc1ccnc2cc(Br)ccc12 | 24%
59 | CN1CCN(c2cc3c(cc2Br)CCN3C(=O)Nc2ccc(-c3cnc4ccccc4c3)cc2)CC1 | 100% (active)
60 | COCCCNC(=O)[C@H]1CNCCN1C(=O)c1ccccc1 | 53% (active)

Row | SMILES | inhibition
61 | COc1ccc2nccc([C@@H](O)CN3CCC(NCc4ccc5c(c4)NC(=O)CS5)CC3)c2n1 | 1%
62 | O=C(/C=C/c1ccc(Cl)c(Cl)c1)NCCCCCN1CCCN(C(=O)Nc2ccc([N+](=O)[O-])cc2)CC1 | 32%
63 | CCn1ccc2c(N3CCCS3(=O)=O)cc(C(=O)N[C@@H](Cc3ccccc3)[C@H](O)CNC3CCCCC3)cc21 | -1%
64 | CC(=O)Nc1ccc(CN2CCCN(c3cc(NC(=O)c4cccc(C)c4)ccn3)CC2)cc1 | -2%
65 | CCN(CC)C(=NC(N)=NCCCCCCN=C(N)N=C(Nc1ccc(Cl)cc1)N(CC)CC)Nc1ccc(Cl)cc1 | 1%
66 | CCC(ON1C(N)=NC(N)=NC1(C)C)c1ccc(Cl)cc1 (stereo not given) | 68% (active)
67 | NC(N)=NN=Cc1cc2ccccc2c2ccccc12 | 25%
68 | COc1ccc(C=NNc2ccnc3cc(F)c(C)cc23)c2ccccc12 | -6%
69 | CC(CN(C)C)C(=O)Nc1cccc(-c2ccc(-c3nc4ccccc4[nH]3)cc2)c1 (stereo not given) | 1%
70 | O=C(Nc1cccc(-c2csc(NC(=O)c3ccc4ccccc4c3)n2)c1)c1ccc2ccccc2c1 | 3%
71 | Clc1nc2ccccn2c1C=Cc1ccc2ccccc2n1 | -31%
72 | Cc1[nH]c(C)c(-c2ccc(Nc3ccc(C(F)(F)F)cn3)cc2)c(=O)c1Br | 30%
73 | COc1cc(F)c2nccc([C@@H](O)CN3CCC(NCc4nc5c(F)cccc5[nH]4)CC3)c2c1 | 11%
74 | O=C(Nc1ccc(-c2cccc(-c3nc4ccc(F)cc4[nH]3)c2)cc1)Nc1ccc(F)c(F)c1F | 70% (active)
75 | COc1ccc(NC(=O)/C=C/c2cc(Br)ccc2F)cc1OCCN(C(C)C)C(C)C | 22%
76 | C[C@@H]1CCC[C@H](C)N1C[C@@H](O)CNS(=O)(=O)c1cccc(C(F)(F)F)c1 | 4%
77 | Clc1ccc(Cc2nc3ccccc3[nH]2)cc1Cl | 5%
78 | CCCCOc1c(CNCCCCCCNCc2ccc3ccccc3c2OCCCC)ccc2ccccc12 | 99% (active)
79 | O=C(/C=C/c1ccccc1Cl)Nc1ccc(Br)c(OCCN2CCCCC2)c1 | 11%
80 | CC(C)Cc1nc(N)nc(N)c1-c1ccc(Cl)cc1 | 5%
